Sampled rows, rich in hits. Any-hit rate of the full collection: about 2.3%.
Mcl1 Noxa PPI – disrupts binding of human Mcl-1 to Noxa peptide; 220,000 tested, 1.5% active; TR-FRET Mcl-1/Noxa peptide binding, 2 h; inhibition, % at 21.7 µM; Q07820; AID 1022;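 active = compounds that cut the protein-peptide binding signal by more than 50% relative to plate controls in a single-dose test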;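 note: His-tagged Mcl-1 with rhodamine Noxa BH3 peptide and terbium anti-His antibody; 0% = Mcl-1 plus Noxa peptide wells and 100% = peptide-only wells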
Target sequence (Q07820 whole entry, looked up): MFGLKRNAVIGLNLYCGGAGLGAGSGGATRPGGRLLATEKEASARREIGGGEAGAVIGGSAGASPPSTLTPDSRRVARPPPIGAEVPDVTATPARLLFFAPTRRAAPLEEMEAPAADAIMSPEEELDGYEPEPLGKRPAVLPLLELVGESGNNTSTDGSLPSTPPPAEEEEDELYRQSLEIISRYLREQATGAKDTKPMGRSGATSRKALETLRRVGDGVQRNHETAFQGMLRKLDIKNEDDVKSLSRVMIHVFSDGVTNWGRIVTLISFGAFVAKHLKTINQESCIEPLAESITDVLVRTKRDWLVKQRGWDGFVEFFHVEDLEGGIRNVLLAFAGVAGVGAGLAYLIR
MCL1-BIM inh – inhibitors of human MCL1 binding to BIM-BH3 peptide; inhibition, % at 10.9 µM; 320,000 tested, 0.68% active; GST-MCL1 / FITC-Bim-BH3 fluorescence polarization; AID 2057;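 active = inhibition above the mean inhibition of all tested compounds plus 3 SD, set per campaign, cut at about 40% in these data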;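 note: 0% = DMSO wells and 100% = unlabeled Bim-BH3 peptide control; higher means more loss of mP so more displacement of Bim peptide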
Bim-Mcl-1 – inhibitors of Bim-Mcl-1 interaction, human | Q07820 | Bead-based flow cytometry, Bim peptide-Mcl-1 binding | inhibition, % at 10 µM | 190,000 tested, 0.1% active | AID 1009; in the data active = inhibition above about 40%;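 note: 0% = no compound tracer wells and 100% = peptide blocker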
Mcl1 Bid PPI – disrupts binding of human Mcl-1 to Bid peptide. Q07820. TR-FRET Mcl-1/Bid-Dy647 peptide binding, 1536-well. 220,000 tested, 0.97% active. inhibition, % at 21.7 µM;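 active = compounds that cut the binding signal by more than half at the single screening dose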;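 note: His-tagged Mcl-1 with europium anti-His antibody binding Bid BH3 peptide; 0% = Mcl-1 plus peptide wells and 100% = peptide-only wells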
BCLXL inh – inhibitors of human Bcl-xL; GST-Bcl-xL / FITC-Bim BH3 peptide fluorescence polarization; inhibition, % at 10.9 µM; Q07817; 320,000 tested, 0.7% active;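 active = inhibition above the mean of all tested compounds plus 3 SD, cutoff set per campaign, cut at about 30% in these data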;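 note: 0% = DMSO wells and 100% = unlabeled Bim-BH3 peptide competitor; inhibitors lower millipolarization by displacing the labeled peptide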
Target sequence (Q07817 whole entry, looked up): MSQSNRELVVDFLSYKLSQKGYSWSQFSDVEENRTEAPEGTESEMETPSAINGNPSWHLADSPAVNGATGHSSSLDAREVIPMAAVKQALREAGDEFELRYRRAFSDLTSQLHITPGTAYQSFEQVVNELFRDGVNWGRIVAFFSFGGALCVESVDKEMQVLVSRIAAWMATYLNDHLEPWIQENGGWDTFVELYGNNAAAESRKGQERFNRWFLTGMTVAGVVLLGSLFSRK
GLD-1 RNA inh – GLD-1-TGE RNA interaction inhibition (C. elegans). Q17339. purified GLD-1 + fluorescein TGE RNA, fluorescence polarization. inhibition, % at 5.96 µM. 320,000 tested, 0.44% active. AID 2280;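 active = percent inhibition above a per-plate cutoff, the plate mean of test compounds plus 3 SD, cut at about 30% in these data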;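 note: 0% = DMSO wells with GLD-1 and probe and 100% = wells lacking GLD-1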
* hit, by the source's call; / = no result shown.

SMILES | Mcl1 Noxa PPI | MCL1-BIM inh | Bim-Mcl-1 | Mcl1 Bid PPI | BCLXL inh | GLD-1 RNA inh
COC(=O)c1ccccc1C(=O)N(Cc1cccnc1)CC1CCCN(C2CCCCC2)C1 (centres undefined) | / | 4 | / | / | 1 | -5
O=C1CC2(CCN(C(=O)c3c(F)cccc3F)CC2)Oc2ccccc21 | / | 4 | / | / | 3 | 6
O=C(Nc1ccc2oc(=O)ccc2c1)c1ccc(-c2cccc(Cl)c2)o1 | 21 | -11 | / | 66* | -10 | 1
Cc1cccn2c(=O)c3cc(C(=O)NCc4ccco4)c(=N)n(CCc4ccccc4)c3nc12 | 80* | 37 | / | 1 | 33* | 17
COc1ccc(CNc2cccc3[nH]c(C(F)(F)F)nc23)cc1OC | / | 1 | / | / | 0 | 1
O=C(NCc1nc2ncc(Br)cc2[nH]1)c1ccccc1 | 6 | 13 | -1 | 73* | 12 | 3
O=[N+]([O-])c1ccc2[nH]nc(-c3ccccc3)c2c1 | 23 | -1 | 44* | 0 | 1 | 2
Cc1cccc(C(=O)N2CCc3cc(-c4nc(NC(=O)Cn5nnc6ccccc6c5=O)sc4C)ccc32)c1 | 51* | 7 | -4 | 67* | 3 | -1
O=c1[nH]c(=S)[nH]c2scc(-c3ccc(Br)cc3)c12 | / | 18 | / | / | 18 | -3
O=C(COc1ccccc1)Nc1ccc2c(c1)Cc1cc(NC(=O)COc3ccccc3)ccc1-2 | 20 | -2 | 113* | 22 | 6 | 2
O=C(O)C1CC(c2ccc(F)cc2)=NO1 (centres undefined) | 63* | 2 | -3 | -29 | -1 | 4
COc1ccc(N)c2c1OCCC2=O | 57* | 11 | -2 | -64 | 3 | 0
COc1cc(/C=C2\SC(=S)N(CC(=O)Nc3ccc(O)cc3)C2=O)cc(OC)c1OC | 77* | / | 0 | -17 | / | /
CCN(CC)c1ccc(NC(=O)Cn2cc3c(n2)CCC(C)C3)c(C)c1 (centres undefined) | 61* | -1 | 2 | -9 | 0 | 5
Cc1ccc(CSc2nnc([C@@H]3CCCN3)o2)cc1 | 50 | 10 | -1 | 63* | 7 | 4
CCCN(CCC)CCCNC(=O)c1cn(-c2ccc(OC)cc2)c(=O)c2ccccc12 | / | -1 | / | / | 6 | -3
Cc1ccc(N2C(=O)c3cccc4c([N+](=O)[O-])ccc(c34)C2=O)c2cccnc12 | 32 | 19 | / | 4 | 17 | 13
O=C(CSc1cn[nH]n1)Nc1ccccc1F | / | 7 | / | / | 4 | -1
Cc1ccc(C2C(/C=C3/SC(=S)NC3=O)=C(c3cccs3)Oc3ccccc32)cc1 (centres undefined) | 90* | -22 | 4 | 2 | -9 | -5
O=C(Oc1ccc(C(=S)N2CCOCC2)cc1)c1cccc(Cl)c1 | / | 9 | / | / | 7 | 0
Cc1ccc(CCNC(=O)C2CCN(S(=O)(=O)c3ccc4c(c3)NC(=O)CO4)CC2)cc1 | / | 6 | / | / | 2 | -2
NC(=O)c1ccc2c(=O)c(O)c(-c3cc(Cl)c(N)c(Cl)c3)[nH]c2c1 | / | 28 | / | / | 3 | 0
Cc1cc(NC(=O)COC(=O)C2CC(=O)N(c3ccc(Cl)cc3)C2)no1 (centres undefined) | / | 2 | / | / | 0 | 0
O=C1/C(=C/c2ccco2)CCc2ccccc21 | -8 | 13 | -1 | -73 | 8 | 5
Cn1c(N)c(C(=O)Nc2ccc3ccccc3c2)sc1=S | 66* | -12 | -9 | 44 | -8 | -10
SMILES | Mcl1 Noxa PPI | MCL1-BIM inh | Bim-Mcl-1 | Mcl1 Bid PPI | BCLXL inh | GLD-1 RNA inh
COc1ccc(-n2nc3cc(N)c(Br)cc3n2)cc1 | / | 3 | / | / | 0 | 3
CC(C(=O)OCC(=O)c1ccc(Br)cc1)N1C(=O)C2C3C=CC(C3)C2C1=O (centres undefined) | / | 1 | / | / | 2 | -4
O=C(NCc1cccnc1)/C(=C/c1ccc(-c2cccc(Cl)c2)o1)S(=O)(=O)c1ccccc1 | 38 | 11 | -6 | 57* | 9 | 2
O=Cc1ccccc1-c1cn(CCCOCc2ccccc2)nn1 | / | -5 | / | / | 2 | 0
COc1cc(/C=N/NC(=O)c2sc(N)c(C#N)c2C)ccc1O | -11 | -47 | -2 | -24 | -34 | -35
NS(=O)(=O)c1ccc(NC(=O)c2ccc(-c3ccccc3)cc2)cc1 | -63 | / | 5 | 28 | / | /
CCn1c(CC(=O)Nc2ccccc2F)nnc1SCC(=O)Nc1nncs1 | / | 7 | / | / | 7 | 0
CCOC(=O)c1ccc(S(=O)(=O)N2CCN(S(=O)(=O)CC)CC2)cc1 | -2 | -7 | -7 | 5 | -3 | -3
CC(C)OC(=O)C1=C2SCC(=O)N2C(N)=C(C#N)C1 | 10 | 2 | 0 | -38 | 37* | 0
CCn1cc(CN2CCC(n3nccc3NC(=O)c3ccccc3C)CC2)c(C)n1 | / | 3 | / | / | 4 | 0
Cc1cc(O)cc2c(=O)c3ccccc3sc12 | 59* | 2 | 2 | -22 | 7 | -1
Cc1cnc(C(=O)Nc2ccc(C(=O)N3CCCCC3)cc2)cn1 | 56* | 8 | -3 | 0 | 11 | -1
CCOC(=O)c1ccccc1NC(=O)c1nc2nccc(C)n2n1 | 9 | -3 | -1 | 79* | -8 | -5
N#CCCN(C(=O)c1cc2c(s1)-c1ccccc1S(=O)(=O)C2)c1ccccc1 | / | 7 | / | / | 3 | 2
CN(C)c1ccc(N=Cc2ccco2)cc1 | 47 | 23 | 9 | -77 | 11 | 3
O=C(O)CC12CC3CC(C1)CC(n1ncc(NCc4ccccc4Cl)c(Cl)c1=O)(C3)C2 | 19 | -8 | / | 57* | 1 | 1
COc1ccc2c(c1O)Cc1ccccc1C2=O | 52* | 21 | 0 | 2 | 23 | 9
CCOC(=O)c1c(-c2ccc(C)cc2)csc1NC(=O)/C(C#N)=C/c1ccc(O)c(OC)c1 | 90* | / | -6 | 28 | / | /
O=C(O)CN1C(=O)/C(=C\c2cc(Br)ccc2OCc2ccccc2Cl)SC1=S | / | 57* | / | / | 16 | 1
O=C(Nc1ccccc1C(=O)O)c1cc(S(=O)(=O)N2CCOCC2)c(Br)s1 | / | 1 | / | / | 2 | 1
CN(c1ccccc1)S(=O)(=O)c1cccc(NC(=O)CN2CCCc3ccccc32)c1 | 4 | -10 | / | -46 | -3 | -43
CC1CCCCN1CC(=O)Nc1ccc(N2CCCCCC2)cc1 (centres undefined) | 58* | 4 | -7 | 36 | 15 | -4
CCCCn1c(N)c(N(CCOC)C(=O)c2cc(Cl)nc3ccccc23)c(=O)[nH]c1=O | / | -5 | / | / | -4 | 6
O=c1c2c(nc3cc(-c4ccccc4)[nH]n13)CCS2 | 61* | 7 | 0 | -82 | 5 | 4
